In PubChem BioAssay one finds composite z-score and z-score data, which are given here for 5 compounds.

SMILES strings stand for the structures. The source made the active and inactive calls. Unless noted, the rule behind the calls is not given here.

Experiment [1] is described as follows: anti-His antibody binders, primary screen, artefact control for SMM control protein annotation, biochemical, small-molecule microarray, 635 nm fluorescence (AID 1128).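 Note: score merges feature fluorescence with signal-to-noise for each printed compound spot.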 The following applies: anti-His Alexa647 antibody binding, higher = more signal.
Experiment [2] has as its system Human papillomavirus type 1a E7 protein (residues 1-88). The experiment in a line: HPV1a E7 small-molecule binders, primary screen, biochemical, small-molecule microarray, residues 1-88, 635 nm (AID 1129). The settings on record: small-molecule microarray binding, fluorescence 635 nm; higher = more signal.
Experiment [3] deals with Focal adhesion kinase 1 (Homo sapiens) (UniProt Q05397). The experiment in a line: small-molecule microarray binders of FAK, primary screen, biochemical, 635/667 nm fluorescence, BSA, DTT (AID 1130).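 Note: composite of spot emission at 667 nm and signal to noise over triplicate slides.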 The following applies: PTK2 binding, 635 nm fluorescence, higher = more signal.
In experiment [4] the test system is Fibrinogen (Alexa647-labelled). In words: fibrinogen binders on compound microarrays, profiling panel, artefact control for SMM control-protein annotation, biochemical, small-molecule microarray, 635/667 nm fluorescence (AID 1131).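 Note: z-score merges 667 nm fluorescence with per-spot signal-to-noise over triplicate slides.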 The following applies: fibrinogen-A647 binding fluorescence, higher = more signal.
The target in experiment [5] is Follistatin (Homo sapiens) (UniProt P19883). The experiment in a line: follistatin binders on small-molecule microarrays, primary screen, biochemical, small-molecule microarray, 635/667 nm fluorescence (AID 1132). The following applies: FST binding, 635 nm fluorescence, higher = more signal.
Experiment [6] addresses Fibroblast growth factor 2 (Homo sapiens) (UniProt P09038). The experiment in a line: FGF2 binders on small-molecule microarrays, primary screen, biochemical, small-molecule microarray, 635/667 nm fluorescence (AID 1133). The following applies: small-molecule microarray binding, FGF2, fluorescence 635/667; higher = more signal.
Experiment [7] is described as follows: mitochondrial membrane potential change in A549 cells, profiling panel, cell-based, JC-1 fluorescence, basal, 24 h, 100 nL (AID 1138).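 Note: A549 lung adenocarcinoma cells under basal conditions with no added stimulus; test concentration not given here.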 The settings on record: higher = more signal.
The test system of the next experiment is Lefty1. The experiment in a line: Lefty1 binders on small-molecule microarrays, primary screen, biochemical, small-molecule microarray, 635/667 nm fluorescence (AID 1139). The settings on record: small-molecule microarray binding, fluorescence 635/667; higher = more signal.
Experiment [8] deals with wheat germ agglutinin (Triticum aestivum), Alexa647-labelled. The experiment in a line: wheat germ agglutinin binders on compound microarrays, profiling panel, artefact control for SMM control-protein annotation, biochemical, small-molecule microarray, 635/667 nm fluorescence (AID 1140).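 Note: score merges 667 nm feature emission with signal to noise over triplicate slides.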 The following applies: WGA-A647 binding, 635 nm fluorescence, higher = more signal.
In experiment [9] the target is Luciferin 4-monooxygenase (Photinus pyralis) (UniProt P08659). In words: firefly luciferase enzyme inhibitors, primary screen, biochemical, luminescence, purified enzyme, 2006 set (AID 1141).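 Note: cell-free assay with purified firefly luciferase at 100 ng per well in PBS; test concentration not given here.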 The following applies: SteadyGlo luminescence, 30 min, higher = more signal, called active from +8 up or from −8 down.
Experiment [10] relates to Wnt5a (protein binding on small-molecule microarray). The experiment in a line: Wnt5a binders on small-molecule microarray, primary screen, biophysical, 635/667 nm fluorescence (AID 1142).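 Note: fluorescence read at 667 nm with signal to noise per printed feature.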 The settings on record: 635 nm fluorescence, higher = more signal.
A short description of experiment [11]: cell viability in Huh7 cells, primary screen, cytotoxicity control for HCV replication inhibitor project, CellTiter-Glo luminescence, basal, 48 h (AID 1143).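 Note: Huh7 hepatoma cells carrying a hepatitis C replication reporter with no stimulus; test concentration not given here.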 The settings on record: Huh7 HCV replicon, higher = more signal, called active from +8 up or from −8 down.
Experiment [12] can be described thus: P. aeruginosa biofilm formation inhibitors, primary screen, PAO1 strain, BacTiter-Glo luminescence, LB-PBS (AID 1144). The settings on record: 12 h, higher = more signal.
Experiment [13] is described as follows: CREB reporter modulators without forskolin, primary screen, cell-based, PC12, CRE-LacZ reporter, unstimulated (AID 1145). The settings on record: no forskolin, luminescence, 4.5 h, higher = more signal, called active from +8 up or from −8 down.
Experiment [14] can be described thus: CREB reporter modulators under forskolin, primary screen, cell-based, PC12, CRE-LacZ reporter, forskolin-stimulated (AID 1146).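 Note: PC12 cells with 6xCRE LacZ reporter stimulated by forskolin 10 µM; beta-galactosidase reporter signal reflecting CREB driven transcription.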 The settings on record: luminescence, 4.5 h, higher = more signal, called active from +8 up or from −8 down.
Experiment [15] addresses Streptavidin (Streptomyces avidinii) (UniProt P22629). In words: streptavidin binders on small-molecule microarray, primary screen, artefact control for SMM compound annotation, biophysical, 635/667 nm fluorescence (AID 1147).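 Note: signal reflects streptavidin binding to arrayed compounds as a control protein.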 The following applies: streptavidin binding, higher = more signal.
A short description of experiment [16]: small-molecule binders of probe aInhba, primary screen, biochemical, small-molecule microarray, 635/667 nm fluorescence (AID 1148).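 Note: score merges 667nm spot fluorescence with signal-to-noise for antibody binding to printed compounds.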 The following applies: higher = more signal.
Experiment [17] addresses Torsin-1A (Homo sapiens) (UniProt O14656). The experiment in a line: torsin A binders from cell lysate, primary screen, small-molecule microarray, wild-type, 635/667 nm (AID 1149). The following applies: COS7 hTOR1A-WT lysate, 635 nm fluorescence, higher = more signal.
The target is the same in experiment [18]. The experiment in a line: small-molecule binders of mutant TOR1A in lysate, primary screen, cell lysate, small-molecule microarray, COS7 lysate, 635/667 nm fluorescence (AID 1150).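 Note: score pools 667 nm emission and signal to noise measuring lysate protein binding.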 The following applies: COS7 hTOR1A mutant lysate, 635 nm fluorescence, higher = more signal.
Experiment [19] relates to Sonic hedgehog protein (Shh). The experiment in a line: small-molecule binders of Shh protein, primary screen, biochemical, small-molecule microarray, 635/667 nm fluorescence (AID 1151).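 Note: Shh protein binding to compounds spotted on small-molecule microarray slides; score combines spot fluorescence intensity with signal-to-noise across triplicate slides.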 The following applies: small-molecule microarray binding, 635 nm fluorescence; higher = more signal.

Sequence of Torsin-1A (Homo sapiens) (O14656 whole entry, looked up): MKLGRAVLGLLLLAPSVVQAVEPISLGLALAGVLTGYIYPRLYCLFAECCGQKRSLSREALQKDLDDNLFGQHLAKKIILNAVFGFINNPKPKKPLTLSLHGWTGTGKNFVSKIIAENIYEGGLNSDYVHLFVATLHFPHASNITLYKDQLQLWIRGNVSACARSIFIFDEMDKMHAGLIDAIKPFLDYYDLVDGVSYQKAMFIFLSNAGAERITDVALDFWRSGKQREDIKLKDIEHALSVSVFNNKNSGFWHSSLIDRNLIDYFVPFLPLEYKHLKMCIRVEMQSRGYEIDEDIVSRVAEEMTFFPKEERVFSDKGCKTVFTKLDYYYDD
Sequence of Follistatin (Homo sapiens) (P19883 whole entry, looked up): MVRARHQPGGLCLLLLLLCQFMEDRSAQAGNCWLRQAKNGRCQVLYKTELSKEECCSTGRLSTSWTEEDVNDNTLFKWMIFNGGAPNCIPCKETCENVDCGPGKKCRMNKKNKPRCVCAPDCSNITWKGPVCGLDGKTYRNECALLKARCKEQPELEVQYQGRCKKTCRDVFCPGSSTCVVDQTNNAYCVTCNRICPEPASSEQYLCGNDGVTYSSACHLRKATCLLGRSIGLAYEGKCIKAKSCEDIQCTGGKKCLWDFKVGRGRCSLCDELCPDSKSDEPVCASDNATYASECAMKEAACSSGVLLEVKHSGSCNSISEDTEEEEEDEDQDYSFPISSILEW
Sequence of Focal adhesion kinase 1 (Homo sapiens) (Q05397 whole entry, looked up): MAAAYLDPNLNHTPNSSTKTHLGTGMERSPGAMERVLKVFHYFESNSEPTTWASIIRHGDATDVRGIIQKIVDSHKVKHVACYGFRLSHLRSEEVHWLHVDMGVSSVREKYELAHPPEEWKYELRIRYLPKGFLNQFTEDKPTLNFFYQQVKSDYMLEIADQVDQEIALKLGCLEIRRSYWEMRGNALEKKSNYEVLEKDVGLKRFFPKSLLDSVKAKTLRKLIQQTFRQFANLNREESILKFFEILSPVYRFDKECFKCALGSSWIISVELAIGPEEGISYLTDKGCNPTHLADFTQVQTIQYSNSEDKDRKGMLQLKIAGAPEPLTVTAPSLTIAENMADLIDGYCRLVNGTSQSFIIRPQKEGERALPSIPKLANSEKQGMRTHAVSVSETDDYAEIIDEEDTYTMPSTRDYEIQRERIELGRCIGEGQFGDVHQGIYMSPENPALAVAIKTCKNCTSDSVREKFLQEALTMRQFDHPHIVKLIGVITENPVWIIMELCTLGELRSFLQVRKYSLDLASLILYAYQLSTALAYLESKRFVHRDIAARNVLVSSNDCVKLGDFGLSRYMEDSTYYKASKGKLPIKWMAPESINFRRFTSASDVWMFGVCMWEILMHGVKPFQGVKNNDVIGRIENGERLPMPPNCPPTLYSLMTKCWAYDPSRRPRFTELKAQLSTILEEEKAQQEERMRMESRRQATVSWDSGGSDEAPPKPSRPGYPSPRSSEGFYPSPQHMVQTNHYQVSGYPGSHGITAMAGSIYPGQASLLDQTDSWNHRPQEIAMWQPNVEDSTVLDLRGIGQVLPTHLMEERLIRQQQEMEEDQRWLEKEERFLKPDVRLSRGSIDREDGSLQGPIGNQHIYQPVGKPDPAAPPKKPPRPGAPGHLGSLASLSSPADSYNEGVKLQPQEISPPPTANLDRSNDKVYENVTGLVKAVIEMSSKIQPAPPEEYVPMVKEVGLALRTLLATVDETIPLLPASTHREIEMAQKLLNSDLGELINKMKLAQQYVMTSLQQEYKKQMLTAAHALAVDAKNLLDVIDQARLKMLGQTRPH
Sequence of Luciferin 4-monooxygenase (Photinus pyralis) (P08659 whole entry, looked up): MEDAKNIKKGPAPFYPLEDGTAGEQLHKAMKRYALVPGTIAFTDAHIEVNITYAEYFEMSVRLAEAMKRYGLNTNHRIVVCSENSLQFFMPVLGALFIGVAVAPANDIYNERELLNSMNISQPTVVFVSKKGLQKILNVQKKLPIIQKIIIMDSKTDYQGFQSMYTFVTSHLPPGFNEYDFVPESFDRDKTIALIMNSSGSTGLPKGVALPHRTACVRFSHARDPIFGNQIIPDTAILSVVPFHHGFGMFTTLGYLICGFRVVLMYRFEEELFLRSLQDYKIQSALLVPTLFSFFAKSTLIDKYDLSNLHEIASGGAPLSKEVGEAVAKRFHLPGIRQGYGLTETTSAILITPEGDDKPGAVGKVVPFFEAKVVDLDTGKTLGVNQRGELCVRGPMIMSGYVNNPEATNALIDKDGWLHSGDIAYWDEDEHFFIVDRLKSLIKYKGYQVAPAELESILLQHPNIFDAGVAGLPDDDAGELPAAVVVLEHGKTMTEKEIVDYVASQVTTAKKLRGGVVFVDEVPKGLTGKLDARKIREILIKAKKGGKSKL
Sequence of Fibroblast growth factor 2 (Homo sapiens) (P09038 whole entry, looked up): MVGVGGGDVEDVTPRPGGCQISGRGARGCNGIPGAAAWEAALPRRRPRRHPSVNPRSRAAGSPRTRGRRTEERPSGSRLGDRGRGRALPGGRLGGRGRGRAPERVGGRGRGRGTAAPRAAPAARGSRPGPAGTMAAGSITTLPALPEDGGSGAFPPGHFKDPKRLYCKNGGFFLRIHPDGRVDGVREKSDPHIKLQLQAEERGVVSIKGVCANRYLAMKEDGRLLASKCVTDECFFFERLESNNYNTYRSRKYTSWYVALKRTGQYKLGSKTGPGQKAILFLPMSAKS
Sequence of Streptavidin (Streptomyces avidinii) (P22629 whole entry, looked up): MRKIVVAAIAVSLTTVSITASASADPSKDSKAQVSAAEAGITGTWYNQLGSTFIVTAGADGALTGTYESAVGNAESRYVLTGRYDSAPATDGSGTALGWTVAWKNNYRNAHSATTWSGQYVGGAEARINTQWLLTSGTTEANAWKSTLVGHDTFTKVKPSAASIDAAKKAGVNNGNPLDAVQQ

Regarding `CCCNC(=O)OC[C@H]1O[C@H](CCON=Cc2ccc(C(=O)N3[C@H](c4ccc(C)cc4)[C@@H](C)CC[C@H]3C(=O)OC)cc2)C=C[C@@H]1Oc1ccc(OC)cc1`, the composite z-score in experiment [1] was determined as 1.77; in experiment [2], 0.838; in [3], 0.315; in experiment [4], 0.88; in experiment [5], 0.277; in [6] it was 0.666. Also, the composite z-score with Lefty1 is 0.58; in experiment [8] it was 0.236; in experiment [10] it was 0.157; in [15], 0.0335; in experiment [16], -0.105; with Torsin-1A (Homo sapiens) [17] it was 0.436. For the same compound, the composite z-score came to 0.853 with Torsin-1A (Homo sapiens) [18] and 0.396 in experiment [19]. Also, the z-score in experiment [7] was -0.195; in [9], 0.407 (inactive); in [11] it was -1.73 (inactive); in experiment [12], 0.0699 (inactive); in experiment [13] it was 2.55 (inactive); in [14], 1.16 (inactive).

With `CCOC(=O)[C@H](Cc1ccccc1)NC(=O)CCC1CC(OC(=O)NCCc2ccc(F)cc2)CC2(CCCC(COC(=O)NCCc3ccccc3OC)O2)O1` (stereo not given in full), the composite z-score in experiment [1] is 0.949; in experiment [2], 1.15; in [3], 0.165; in [4] it was 0.916; in experiment [5], 0.818; in experiment [6] it was 0.888. The composite z-score in the experiment on Lefty1 was 1.11; in experiment [8], 0.441; in experiment [10], 0.359; in experiment [15], 0.536; in [16] it was -0.0897; in the experiment with Torsin-1A (Homo sapiens) [17], 0.196. Also, the values for the composite z-score (with Torsin-1A (Homo sapiens) [18]; in experiment [19]) were 0.721 and 1.54, respectively. Also, the z-score is -0.366 in experiment [7]; 0.451 (inactive) in experiment [9]; -0.131 (inactive) in experiment [11]; 0.248 (inactive) in experiment [12]; 0.198 (inactive) in experiment [13]; -0.099 (inactive) in experiment [14].

On to `COC(=O)CC=C[C@@H](C)[C@@H](C=NO[C@@H](C)c1cn([C@H](CO)Cc2ccccc2)nn1)OC`, for which the composite z-score in experiment [1] is 2.93; in experiment [2], 0.168; in experiment [3], -0.0296; in experiment [4] it was 0.578; in experiment [5] it was 0.293; in experiment [6], 0.411. For the same compound, the composite z-score was 0.579 with Lefty1; 0.084 in [8]; -0.251 in experiment [10]; 0.303 in [15]; -0.128 in experiment [16]; 0.652 with Torsin-1A (Homo sapiens) [17]. The composite z-score in the experiment with Torsin-1A (Homo sapiens) [18] was 0.278; in [19], 0.469. Moreover, the z-score was 0.269 in [7]; -2.11 (inactive) in experiment [9]; -0.323 (inactive) in [11]; -0.54 (inactive) in experiment [12]; 0.597 (inactive) in experiment [13]; 0.0826 (inactive) in [14].

For `C#CCCCON=C1C[C@@H](O)[C@@H](O)[C@@H]2[C@@H]3C(=O)N(C(C)(C)C)C(=O)[C@@H]3CC[C@H]12`, the composite z-score is 0.0217 in experiment [1]; -0.204 in [2]; -0.0811 in experiment [3]; 0.589 in experiment [4]; -0.861 in [5]; -0.127 in [6]. Moreover, the composite z-score is -0.912 in the experiment on Lefty1; 0.903 in experiment [8]; -0.19 in experiment [10]; 0.941 in experiment [15]; 0.0228 in [16]; -0.309 with Torsin-1A (Homo sapiens) [17]. Also, the composite z-score with Torsin-1A (Homo sapiens) [18] is -0.123; in experiment [19], -0.914. Also, the z-score in experiment [7] was -0.049; in experiment [9], 0.541 (inactive); in [11], 0.0285 (inactive); in experiment [12], 0.189 (inactive); in experiment [13], 0.608 (inactive); in experiment [14], 0.0692 (inactive).

In the case of `CCN1C(=O)[C@H]2[C@H]3[C@H](O)[C@H](O)CC(=O)[C@H]3CC[C@H]2C1=O`, the composite z-score in [1] is 0.463; in [2] it was 0.809; in experiment [3], 0.0493; in experiment [4], 0.861; in [5], 0.486; in [6], 0.485. Also, the composite z-score in the experiment on Lefty1 was 0.559; in experiment [8] it was 0.145; in experiment [10], 0.113; in experiment [15] it was -0.0154; in [16] it was -0.225; in the experiment with Torsin-1A (Homo sapiens) [17] it was 1.06. Also, the composite z-score with Torsin-1A (Homo sapiens) [18] was 0.386; in experiment [19], 0.593. Also, the z-score is -0.335 in experiment [7]; -0.371 (inactive) in experiment [9]; 0.89 (inactive) in experiment [11]; -0.212 (inactive) in experiment [12]; -0.293 (inactive) in experiment [13]; -0.733 (inactive) in experiment [14].
